# Laboratory results from PubChem BioAssay (NCATS).
# Values joined by “and” are separate entries in the source; they are usually repeats but may differ in a detail not shown here. Identical values can stand only once. Results filed as inconclusive are left out. A structure can be active in one record and inactive in another. Active and inactive are the calls of the source. Calls follow the shape of the dose curve; as a rule, active = well fitted cell-killing curve with a large enough effect; inconclusive = small, poorly fitted or top-dose-only effect, or effect the other way; inactive = no such curve, though single readings can be large or run the other way.
# Assay: Viability qHTS for spleen associated tyrosine kinase inhibitor (SYKi) drug resistant MV4-11 cells (AID 1963824); also: nearly all actives have a fitted effect of over 35% in size
# Details: SYKi-resistant MV4-11 viability, CellTiter-Glo, 72 h; series mostly up to 45 µM; viability, % of control: at the top concentration
# Method in brief: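 SYK inhibitor-resistant MV4-11 AML cells, 500 per well, added to predispensed compounds and incubated 72 hr at 37 C, 5% CO2. Viability measured by CellTiter-Glo luminescence after 10 min at room temperature.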
# Potency is read from the fitted curve at half-maximal effect.
Compound,Potency,"viability, % of control"
NC[C@@](O)(c1ccc(Cl)cc1)c1ccc(-c2cn[nH]c2)cc1,3.26 µM (active) and 6.61 µM (active),–
CCN(C(=O)c1ccccc1OC)c1cc2c(cc1N1CCNC[C@H]1C)n(C)c(=O)n2C,–,92.4% (inactive)
NC(=O)c1ncn([C@@H]2O[C@H](CO)[C@@H](O)[C@H]2O)c1O,inactive,–
COc1ccc(CNC(=O)c2cc(-c3cncc(Cl)c3)cnc2-c2ccccn2)nc1OC,–,72.9% (inactive)
CC(C(=O)O)c1ccc2c(c1)[nH]c1ccc(Cl)cc12 (stereo not given),inactive,–
COc1ccc(Cc2cnc(N)nc2N)cc1OC,–,107% (inactive)
CN(C)CCOc1ccccc1Cc1ccccc1,–,70.5% (inactive)
Cc1oc(=O)oc1COC(=O)[C@@H]1N2C(=O)[C@@H](NC(=O)[C@H](N)c3ccccc3)[C@H]2SC1(C)C,–,83.9% (inactive)
O=Cc1ccc(O)c(O)c1O,–,92.6% (inactive)
CN(C)CCCOc1nn(Cc2ccccc2)c2ccccc12,inactive and 13 µM (active),–
CC(=O)O[C@]1(C(C)=O)CC[C@H]2[C@@H]3C[C@H](C)C4=CC(=O)CC[C@]4(C)[C@H]3CC[C@@]21C,9.44 µM (active) and 13.2 µM (active),–
CC(C)(Cc1ccc2ccccc2c1)NC[C@@H](O)COc1cccc(Cl)c1C#N,6.61 µM (active),–
CCCCNc1ncc2c(-c3ccc(F)cc3)nn(CC3CCC(N)CC3)c2n1 (stereo not given),0.0112 µM (active),–
Cc1cccc(C)c1NC(=O)c1ccc(N)cc1,–,91.2% (inactive)
CC(C)COCC(CN(Cc1ccccc1)c1ccccc1)N1CCCC1 (stereo not given),15 µM (active) and 11.8 µM (active),–
CN1C(=O)N[C@H](Cc2c[nH]c3c(Cl)cccc23)C1=O,–,70% (inactive)
CN(C)CCOc1ccc(/C(=C(/CCCl)c2ccccc2)c2ccccc2)cc1,13.2 µM (active),–
CCOC(=O)c1cnc2c(cnn2CC)c1NN=C(C)C,–,71.1% (inactive)
C/C=C/C[C@@H](C)C(=O)[C@H]1C(=O)N[C@@H](C(C)C)C(=O)N(C)CC(=O)N(C)[C@@H](CC(C)C)C(=O)N[C@@H](C(C)C)C(=O)N(C)[C@@H](CC(C)C)C(=O)N[C@@H](C)C(=O)N[C@H](C)C(=O)N(C)[C@@H](CC(C)C)C(=O)N(C)[C@@H](CC(C)C)C(=O)N(C)[C@@H](C(C)C)C(=O)N1C,4.07 µM (active),–
C#CC[C@H](c1nc2cc(Cl)ccc2c(=O)n1Nc1ccccc1)N(CCCN)C(=O)c1cccc(Cl)c1F,0.206 µM (active),–

Compound,Potency,"viability, % of control"
c1ccc2sc(SN3CCOCC3)nc2c1,–,88.7% (inactive)
C[C@H](N)[C@H](O)c1cccc(O)c1,–,85.4% (inactive)
CC(C)Oc1ccc(-c2nn([C@@H](C)c3oc4ccc(F)cc4c(=O)c3-c3cccc(F)c3)c3ncnc(N)c23)cc1F,11.8 µM (active),–
O=C(CCCl)NCCc1ccccc1,–,90.7% (inactive)
CN(C)C(=O)c1cc2cnc(Nc3ccc(N4CCNCC4)cn3)nc2n1C1CCCC1,5.17 µM (active),–
CN1CCN(Cc2ccc(Nc3ncc(Cl)c(Nc4ccccc4S(=O)(=O)N(C)C)n3)cc2)CC1,0.0096 µM (active),–
C[C@@H]1CC(=O)Nc2cccc(-c3cnn(C(C)(C)C)c3)c2N1,11.8 µM (active),–
C[C@@H]1CC(=O)Nc2cccc(-c3ccc4c(c3)c(-c3cnn(C)c3)nn4C)c2N1,1.32 µM (active),–
C[C@@H](O[C@H]1OCCN(Cc2n[nH]c(=O)[nH]2)[C@@H]1c1ccc(F)cc1)c1cc(C(F)(F)F)cc(C(F)(F)F)c1,16.6 µM (active),–
CONC(=O)Nc1ccc(-c2sc3c(c2CN(C)Cc2ccccc2)c(=O)n(-c2ccccc2)c(=O)n3Cc2c(F)cccc2F)cc1,16.6 µM (active),–
CNCc1ccccc1,–,89.5% (inactive)
COc1cccc2c1C(=O)c1c(O)c3c(c(O)c1C2=O)C[C@@](O)(C(=O)CO)C[C@@H]3O[C@H]1C[C@H](N)[C@H](O[C@@H]2CCCCO2)[C@H](C)O1,3.35 µM (active),–
O=C(O)/C(S)=C/c1ccc(I)cc1,–,100% (inactive)
Cc1ccc(S(=O)(=O)Nc2cc(-c3ccc(C#N)s3)ccc2C)cc1,0.0332 µM (active),–
CNC(=O)[C@H]1O[C@@H](n2cnc3c(NCc4cccc(I)c4)nc(Cl)nc32)[C@H](O)[C@@H]1O,8.33 µM (active),–
COc1cc(C)[nH]c(=O)c1CN1CCc2c(Cl)cc([C@H](OC)C3COC3)c(Cl)c2C1=O,–,91.9% (inactive)
COc1ccccc1C(=O)Nc1cc2c(cc1N1CCCCC1)n(C)c(=O)n2C,14.8 µM (active),–
CCC[C@H](N[C@H]1CCc2cc(F)cc(F)c2C1)C(=O)Nc1cn(C(C)(C)CNCC(C)(C)C)cn1,9.2 µM (active) and 6.61 µM (active),–
Cc1ccc(S(=O)(=O)Nc2cc(C(F)(F)F)ccc2C(=O)Nc2nc(-c3ccccc3)cs2)cc1,2.95 µM (active),–
CC(/C=C/C(=O)NO)=C\[C@@H](C)C(=O)c1ccc(N(C)C)cc1,259 nM (active) and 332 nM (active),–
